Source: PubChem BioAssay AID686978 (National Center for Advancing Translational Sciences (NCATS), 2013)
Out of some 420,000 compounds screened, about 64,000 (15%) were called active. Roughly 27% stayed inconclusive and do not appear here. The call rests on the fitted dose curve; in most records, active means well fitted inhibition curve with a large enough effect; inconclusive means small, poorly fitted or top-dose-only effect; inactive means flat fitted curve, though single readings scatter. Not all results are given here.

Experiment: qHTS for Inhibitors of human tyrosyl-DNA phosphodiesterase 1 (TDP1): qHTS in cells in absence of CPT; further: nearly all actives have a fitted effect of over 55% in size
Conditions: DT40 Tdp1-/- hTDP1 cells, no CPT, ATP luminescence, 48 h; activity change, negative = growth inhibition: at 46.2 µM (top of the series)
In short: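 Chicken DT40 Tdp1-/- cells complemented with human TDP1, screened without camptothecin (DMSO vehicle only), 400 cells/well. Compounds pin-transferred, cells incubated at 37 °C for at least 48 hr. Growth read as ATP-dependent luminescence (CellTiter-Glo, 30 min at RT).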
On the % scale 0 is the no-effect control and ±100 the full control effect; potency means the concentration at half of the fitted maximal effect.

Row | Structure (SMILES) | activity change, negative = growth inhibition | Potency
1 | CCCC(=O)N=c1sc2cccc(F)c2n1C | -6.66% (inactive) | –
2 | Cc1ccc(OC(=O)c2ccccc2C(=O)OCC(F)(F)C(F)F)cc1 | -4.89% (inactive) | –
3 | COc1ccc(C(=O)Nc2nc(-c3ccc(S(=O)(=O)N4CCOCC4)cc3)cs2)cc1 | – | 20.6 µM (active)
4 | COc1ccc(CC(=O)NC(C)CCc2ccccc2)cc1 (stereo unspecified) | -14.4% (inactive) | –
5 | COc1cccc(N2CCN(C(=O)CCCCCn3c(=O)[nH]c4ccccc4c3=O)CC2)c1 | – | 20.6 µM (active)
6 | COc1ccccc1C1/C(=C(/O)c2ccc(OC(C)C)cc2)C(=O)C(=O)N1c1cc(C)on1 (stereo unspecified) | -14.2% (inactive) | –
7 | CN(Cc1ccccc1)C(=O)c1cn(C)c2ccc(S(=O)(=O)N(C)C3CCCCC3)cc2c1=O | -14.9% (inactive) | –
8 | CC(=O)c1ccc(OCC(O)CN2CCN(S(=O)(=O)c3cccc(Br)c3)CC2)cc1 (stereo unspecified) | -22.2% (inactive) | –
9 | Cc1ccccc1CN1CCN(CC(=O)NCc2ccccn2)C1=O | 0.195% (inactive) | –
10 | COC(=O)Cc1ccc(N(Cc2ccccc2F)S(=O)(=O)c2ccc(Br)cc2)cc1 | – | 20.6 µM (active)
11 | Cc1ccc(C(=O)NNC(=O)c2ccncc2)cc1S(=O)(=O)N1CCCCC1 | -17% (inactive) | –
12 | CCOC(=O)[C@@H]1[C@H]2COc3cc(OC)ccc3[C@H]2N2C(=O)N(c3ccc(F)cc3)C(=O)[C@]12C | -18.1% (inactive) | –
13 | Cc1cccc(Cn2c(=O)n(CCC(=O)NCCc3ccc(Cl)cc3)c(=O)c3sccc32)c1 | -14.5% (inactive) | –
14 | COc1ccc(-c2cn3c(n2)sc2cc(C(=O)Nc4ccccc4F)ccc23)cc1 | – | 3.66 µM (active)
15 | O=C(Nc1ccc2c(c1)CCC2)c1ccc(Br)s1 | -21.1% (inactive) | –
16 | CC(C)c1nccn1S(=O)(=O)c1cc([N+](=O)[O-])ccc1Cl | -15% (inactive) | –
17 | O=C(Cn1nc(C(F)(F)F)c2c1CCC2)NCc1ccc(F)cc1 | -16.4% (inactive) | –
18 | Cc1cc(-c2ccccc2)nc(N2CCC(C(=O)NC34CC5CC(CC(C5)C3)C4)CC2)n1 | -23.1% (inactive) | –
19 | CC1CN(C2CCCCC2)c2nc3c(c(=O)n(C)c(=O)n3C)n2C1 (stereo unspecified) | -26.3% (inactive) | –
20 | O=C(O)Cc1ccc(NC(=O)c2cccs2)cc1 | -24.9% (inactive) | –
21 | C/C(=N\NC(=O)OC(C)(C)C)c1ccc[nH]1 | -16.5% (inactive) | –
22 | COc1ccc(-c2nc3sc(CCNS(=O)(=O)c4ccc(F)c(C)c4)c(C)n3n2)cc1 | – | 20.6 µM (active)

Row | Structure (SMILES) | activity change, negative = growth inhibition | Potency
23 | Nc1c(-c2ccccc2)nnn1Cc1ccccc1 | -3.82% (inactive) | –
24 | Cn1nc(-c2ccc(Cl)cc2)c2cc(C(=O)NCc3ccco3)sc21 | – | 20.6 µM (active)
25 | C[C@@H]1CC[C@]2(O[C@@H](CCO)C[C@H](O)[C@H]2O)O1 | 5.06% (inactive) | –
26 | COc1cccc(CNc2nccn(-c3ccc(OC)c(OC)c3)c2=O)c1 | -13.9% (inactive) | –
27 | Cc1cc(=O)n2nc(N3CCCC(C(=O)NCCC4=CCCCC4)C3)sc2n1 (stereo unspecified) | -3.34% (inactive) | –
28 | CSc1nc(C)cc(SC(C(C)=O)C(=O)Nc2ccccc2)n1 (stereo unspecified) | -1.76% (inactive) | –
29 | COc1ccccc1N1CCN(C(=O)Cn2nnc(-c3cccs3)n2)CC1 | -19.7% (inactive) | –
30 | Cc1csc(=Nc2ccccc2)n1CCO | 7.06% (inactive) | –
31 | COc1ccc2c(C)c(CCC(=O)NC3CC3)c(=O)oc2c1C | – | 16.4 µM (active)
32 | COc1cccc(Nc2ncc3ncc(=O)n(C4CC4)c3n2)c1 | – | 11.6 µM (active)
33 | CC1(c2ccc3ccccc3c2)NC(=O)NC1=O (stereo unspecified) | -3.58% (inactive) | –
34 | Cc1ccc(-c2nnc(Nc3cccc(Br)c3)c3ccccc23)cc1S(=O)(=O)NCC1CCCO1 (stereo unspecified) | – | 11.6 µM (active)
35 | O=C(CSc1c2c(nc3ccc(Cl)cc13)CCCC2)NCc1ccco1 | – | 18.4 µM (active)
36 | CCn1nc(C)cc1C(=O)N1CCCC(C(=O)c2cccc(OC)c2)C1 (stereo unspecified) | -29.3% (inactive) | –
37 | COc1ccc(NC(=O)CSc2nc(NS(=O)(=O)c3ccc(C)cc3)cc(=O)[nH]2)cc1 | -23.2% (inactive) | –
38 | COCCN(C(=O)CCC(=O)Nc1nccs1)C(C(=O)NC(C)(C)C)c1ccc(Cl)cc1 (stereo unspecified) | -20.2% (inactive) | –
39 | CCOC(=O)c1oc2ccc(S(=O)(=O)n3nc(-c4ccccc4OC)cc3N)cc2c1C | – | 5.17 µM (active)
40 | CCN(CCn1cccn1)C(=O)CC1C(=O)NCCN1Cc1cccc(OC)c1OC (stereo unspecified) | -27% (inactive) | –
41 | CC(Cc1ccccc1)C(=O)N(C)Cc1ccccc1 (stereo unspecified) | -13.9% (inactive) | –
42 | OCCc1ccc(NCCc2ccco2)cc1 | -7.84% (inactive) | –
43 | C=CCn1nc(-c2ccccc2)c2c(C)onc2c1=O | 4.95% (inactive) | –
44 | CN1CCN(S(=O)(=O)c2ccc(NC(=O)C3CCCO3)cc2)CC1 (stereo unspecified) | -6.78% (inactive) | –

Row | Structure (SMILES) | activity change, negative = growth inhibition | Potency
45 | CC(=O)c1nn(-c2ccc(C)cc2)cc1C(=O)c1cccc(Br)c1 | -28.5% (inactive) | –
46 | Cc1cnc(NC(=O)CSc2c(Cl)cccc2Cl)s1 | – | 13 µM (active)
47 | COc1ccc(C(CNC(=O)c2cc3c(s2)CCCC3)N2CCOCC2)cc1 (stereo unspecified) | 0.592% (inactive) | –
48 | Cc1cccc(/C(N)=N/OC(=O)c2ccccc2Cl)c1 | -18.2% (inactive) | –
49 | COC(=O)c1nc(NC(=O)c2ccccc2)n[nH]1 | -12.7% (inactive) | –
50 | O=C(NNC(=O)c1cnccc1C(F)(F)F)c1ccc(Cl)cc1 | -14.1% (inactive) | –
51 | COc1ccc(OC)c(NC(=O)CC(Cc2ccccc2OC)C(=O)O)c1 (stereo unspecified) | – | 11.2 µM (active)
52 | O=C(CCc1nc(CN2CCN(S(=O)(=O)c3ccc(Cl)cc3)CC2)no1)N1CCCCC1 | -21.3% (inactive) | –
53 | CC(=O)NS(=O)(=O)c1ccc(N/C(N)=N/c2nc(C)cc(C)n2)cc1 | 4.16% (inactive) | –
54 | COc1cccc(C2C(C(=O)Nc3ccc(C)cc3C)=C(C)Nc3c(C(=O)Nc4ccccc4)cnn32)c1 (stereo unspecified) | -24% (inactive) | –
55 | O=C(Nc1ccc2c(c1)[C@@H]1C[C@@H](CC(=O)N3CCCCC3)O[C@@H](CO)[C@@H]1O2)NC1CCCCC1 | -20.2% (inactive) | –
56 | COc1ccc(-c2nnc(NC(=O)CS(=O)(=O)c3ccc(Cl)cc3)o2)c(OC)c1 | -0.822% (inactive) | –
57 | CCOC(=O)[C@H]1[C@H]2COc3ccc(Br)cc3[C@@H]2N2C(=O)CN(C)C(=O)[C@@]12C | -2.51% (inactive) | –
58 | CCn1c(O)c(N=NC2=NC(=O)CS2)c2cc(C)ccc21 | -23.4% (inactive) | –
59 | CCCC(=O)N1CCC1(C)C(=O)Nc1ccc(-n2cncn2)cc1 (stereo unspecified) | -2.82% (inactive) | –
60 | COc1cccc(-c2cnc3c(NC(C)=O)cc(-c4cc(F)ccc4OC)cn23)c1 | – | 23.1 µM (active)
61 | COc1ccc(-c2n[nH]c(C)c2-c2ccccc2OC)c(O)c1 | – | 20.6 µM (active)
62 | N#Cc1ccsc1NC(=O)CN1CCCCC1 | -24.9% (inactive) | –
63 | CCOc1ccc(NC(=O)Cn2c(=O)n(CCCC(=O)NCc3ccc4c(c3)OCO4)c(=O)c3ccccc32)cc1 | 1.6% (inactive) | –
64 | CCn1c(=O)cc(SCC(=O)NCc2ccc3c(c2)OCO3)c2ccccc21 | -1.5% (inactive) | –
65 | O=C(CCN1C(=O)c2ccccc2C1=O)C1=NN[C@@H]2C(=O)N(c3ccc(F)cc3)C(=O)[C@H]12 | 0.514% (inactive) | –
66 | Cc1nc(N2CCOCC2)c2c(C(=O)NCc3cccc(Cl)c3)c(C)oc2n1 | -1.65% (inactive) | –

Row | Structure (SMILES) | activity change, negative = growth inhibition | Potency
67 | COC(=O)CCC(=O)N1CCCC(CO)(Cc2ccccc2)C1 (stereo unspecified) | -38.2% (inactive) | –
68 | CCCSc1nc2[nH]ncc2c(=O)[nH]1 | 3.13% (inactive) | –
69 | Cc1ccc(CNC(=O)CCNS(=O)(=O)c2cccc3nonc23)cc1 | -8.67% (inactive) | –
70 | C=CCn1c(=O)c(C(=O)Nc2ncccc2O)c(O)c2ccccc21 | -18.9% (inactive) | –
71 | COc1ccc(C(C(=O)NC2CCCC2)N(CCCO)C(=O)Cn2nnc(-c3ccc(C)o3)n2)cc1 (stereo unspecified) | -13% (inactive) | –
72 | Cc1ccc2nc(N(CCN(C)C)C(=O)C3=COCCO3)sc2c1 | 14.5% (inactive) | –
73 | COc1ccc2oc(=O)cc(-c3cc4ccccc4o3)c2c1 | -16.8% (inactive) | –
74 | CCc1ccc(NC(=O)c2ccc(Cn3cc([N+](=O)[O-])cn3)cc2)cc1 | -14.7% (inactive) | –
75 | CC(=O)NN=C(C)c1ccc(NC(=O)C2CC2)cc1 | -85.3% (inactive) | –
76 | COc1ccc(N(CC(=O)Nc2cccc3ccccc23)S(C)(=O)=O)c(OC)c1 | -24.1% (inactive) | –
77 | C=CS(=O)c1sc(Cl)c(N2CCOCC2)c1[N+](=O)[O-] (stereo unspecified) | – | 1.03 µM (active)
78 | C/C(Cc1ccccc1)=N\NC(=O)CNC(=O)c1cccc(Br)c1 | -2.1% (inactive) | –
79 | C#CCN1C(=O)C(O)(CC(=O)c2cc(OC)ccc2OC)c2ccccc21 (stereo unspecified) | – | 16.4 µM (active)
80 | COC(=O)CN1C(=S)N(c2ccccc2)C(=O)C1CC(=O)Nc1ccc(Cl)cc1 (stereo unspecified) | -25.1% (inactive) | –
81 | COC(=O)c1cc(NC(=O)C2C3C=CC(C3)C2C(=O)O)cc(C(=O)OC)c1 (stereo unspecified) | 3.17% (inactive) | –
82 | NC(=O)CC[C@@H]1NC(=O)[C@H](CO)NC(=O)c2cc([N+](=O)[O-])cc(I)c2NCC[C@@H](C(N)=O)NC1=O | -1.82% (inactive) | –
83 | CCn1nnc(NC(=O)c2c(OC)cccc2OC)n1 | -3.98% (inactive) | –
84 | O=C(CNC(=O)c1ccco1)NNC(=O)c1ccc(Br)cc1 | 17.5% (inactive) | –
85 | O=C(CC(NCCN1CCOCC1)C(=O)O)Nc1cccc(Cl)c1 (stereo unspecified) | 0.483% (inactive) | –
86 | COc1cc(C=NC2CCCCC2)ccc1O | -20.7% (inactive) | –
87 | O=S(=O)(c1ccccc1)N1CCc2ccccc21 | -7.81% (inactive) | –
88 | O=C(/C=C/c1ccccc1[N+](=O)[O-])OCC(=O)N1CCCC1 | 18.5% (inactive) | –

Row | Structure (SMILES) | activity change, negative = growth inhibition | Potency
89 | O=C1/C(=C/c2ccc3c(c2)OCO3)Oc2cc(OCC(=O)N3CC(O)C[C@H]3C(=O)O)ccc21 (stereo partly specified) | -0.893% (inactive) | –
90 | CCN(CC)CCNc1ccc(Cl)cc1[N+](=O)[O-] | -24.4% (inactive) | –
91 | CC(C)(C)n1cnnc1Sc1ccc([N+](=O)[O-])cn1 | -18.6% (inactive) | –
92 | Cc1ccc(C)c(NC(=O)CCC(=O)NNC(=O)c2cccs2)c1 | -1.86% (inactive) | –
93 | CN(Cc1nc2ccccc2s1)C(=O)c1ccc(F)cc1 | -17.7% (inactive) | –
94 | CCCCN1C(N)=NC[C@@H]1CC1CCCCC1 | – | 16.4 µM (active)
95 | NNC(=O)c1ccc(COCC(F)(F)C(F)F)cc1 | -11.3% (inactive) | –
96 | Cc1c(-c2ccccc2)cn2c1-c1ccc(C)n1CC2 | – | 16.4 µM (active)
97 | O=C(CCN1C(=O)C2C3CCC(C3)C2C1=O)Nc1ccc(Cl)cc1Cl (stereo unspecified) | -25.1% (inactive) | –
98 | O=C(Nc1cccc(Br)c1)C1CC(=O)N(C2CCCC2)C1 (stereo unspecified) | -7.2% (inactive) | –
99 | CCc1nnc(NC(=O)CSCc2cc(=O)n3cc(C)sc3n2)s1 | 11.4% (inactive) | –
100 | Cc1nnc(SCC(=O)N2CCOCC2)[nH]c1=O | 0.581% (inactive) | –
101 | O=C(CN1C(=O)NC2(CCCC2)C1=O)Nc1ccc(F)c(F)c1F | – | inactive
102 | NS(=O)(=O)c1cccc(NC(=O)COC(=O)c2cc([N+](=O)[O-])ccc2N2CCCC2)c1 | -4.81% (inactive) | –
103 | COc1ccc(C2C(C#N)=C(/N=C/N3CCOCC3)OC3=C2C(=O)CC(C)(C)C3)cc1OC (stereo unspecified) | -4.9% (inactive) | –
104 | Cc1ccc(C(=O)CC2(O)C(=O)N(CCc3ccccc3)c3ccc(Br)cc32)cc1 (stereo unspecified) | – | 16.4 µM (active)
105 | Cc1ccc(C)c(N2CCN(C(=O)CCCCn3c(=O)[nH]c4ccccc4c3=O)CC2)c1 | – | 20.6 µM (active)
106 | COc1cccc(Cn2c(=O)c(CCc3ccccc3)nc3cnc(N(C)C)nc32)c1 | -6.83% (inactive) | –
